Source: PubChem BioAssay AID1851 (National Center for Advancing Translational Sciences (NCATS), 2009)
“And” between values parts separate entries of the source, which are not always exact repeats. Identical values can stand only once. Screen size: about 16,000 compounds; about 5,100 (32%) were called active. Another 25% or so got no clear call; they are omitted. The list shows a part of the results. Values without a mark were called inactive. The call rests on the fitted dose curve; in most records, active means well fitted curve in the direction sought with a large enough effect; inconclusive means small, poorly fitted or top-dose-only effect, or effect the other way; inactive means no such curve, though single readings can be large or run the other way.

Target: Cytochrome P450 3A4 (Homo sapiens) (UniProt P08684)
Assay: Cytochrome panel assay with activity outcomes
Conditions: recombinant CYP, pro-luciferin dealkylation, luminescence, p450-cyp3a4; series mostly up to 57.1 µM; activity, negative = inhibition: at the top concentration
On the % scale 0 is the no-effect control and ±100 the full control effect.

Chain of Cytochrome P450 3A4 (Homo sapiens) (P08684 whole entry, looked up): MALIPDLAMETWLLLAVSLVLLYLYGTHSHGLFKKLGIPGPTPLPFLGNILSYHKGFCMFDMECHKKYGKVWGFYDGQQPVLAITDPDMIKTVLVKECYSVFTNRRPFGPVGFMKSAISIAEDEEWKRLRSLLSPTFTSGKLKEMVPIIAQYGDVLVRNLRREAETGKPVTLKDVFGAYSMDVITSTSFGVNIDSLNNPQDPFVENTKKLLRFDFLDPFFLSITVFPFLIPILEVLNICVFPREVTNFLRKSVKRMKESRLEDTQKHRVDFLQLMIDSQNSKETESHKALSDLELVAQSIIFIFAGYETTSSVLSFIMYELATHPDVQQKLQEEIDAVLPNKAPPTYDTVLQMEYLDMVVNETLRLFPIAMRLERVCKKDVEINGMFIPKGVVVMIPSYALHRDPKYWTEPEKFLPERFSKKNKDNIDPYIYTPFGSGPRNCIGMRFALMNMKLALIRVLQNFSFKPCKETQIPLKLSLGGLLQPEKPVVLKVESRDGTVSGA

Row | SMILES | activity, negative = inhibition | AC50
1 | CNc1nc(C)cc(C)c1S(=O)(=O)c1ccc(Cl)cc1 | – | 4.47 µM (active)
2 | Cn1cc(-c2nc3cnc(N4CCNCC4)nc3n(Cc3ccc(F)cc3)c2=O)c2ccccc21 | – | 12.6 µM (active)
3 | O=C(COC(=O)c1cccc(S(=O)(=O)N2CCN(c3ccccc3)CC2)c1)NCc1ccco1 | – | 12.6 µM (active)
4 | CCCNC(=O)OC[C@H]1O[C@@H](CCO/N=C\[C@@H](NS(=O)(=O)c2ccc(C)cc2)[C@H](C)/C=C\CC(=O)OC)C=C[C@@H]1Oc1ccc(OC)cc1 | – | 3.16 µM (active)
5 | Nc1nc(-c2ccccc2)c(-c2ccccc2)c(-c2nc(N)nc(-c3ccccc3)c2-c2ccccc2)n1 | 4.04% [at 11.4 µM] | –
6 | C[C@H](C(=O)O)c1cccc(Oc2ccccc2)c1 | -0.468% [at 25.6 µM] | –
7 | O=c1cnc2cnc(Oc3cccc(Cl)c3)nc2n1C1CC1 | 11.3% | –
8 | CCOC(=O)c1c(NC(=O)c2ccc(N3CCOCC3)c([N+](=O)[O-])c2)sc(C)c1C | -1.99% | –
9 | COc1cc2nc(N3CCN(C(=O)OCc4ccccc4)[C@H](C(=O)NC(C)(C)C)C3)nc(N)c2cc1OC | – | 3.98 µM (active)
10 | CCNc1ncc2nc(C)c(=O)n(C3CC3)c2n1 | -24.2% | –
11 | CC1Cc2ccccc2N1C(=O)CN1C(=O)COc2ccccc21 (configuration not stated) | -6.97% [at 2.29 µM] | –
12 | CC(=O)NC1=NC(=O)C(C)S1 (configuration not stated) | -3.3% [at 2.29 µM] | –
13 | COc1cccc(N(C(=O)Cn2nnc(-c3ccc(C)cc3)n2)C(C(=O)NC(C)(C)C)c2c[nH]c3ccccc23)c1 (configuration not stated) | – | 2.82 µM (active)
14 | Cc1ccccc1C(=O)NNC(=O)c1ccc(F)cc1 | -5.86% | –
15 | C[C@@H](CNC(N)=O)NC(N)=O | -2.29% [at 11.4 µM] | –
16 | CC(C)Cn1cnc2c(SCc3ccc(Cl)cc3Cl)nc(N)nc21 | – | 3.98 µM (active)
17 | NC(=O)c1ccc(-c2nc(-c3ccc4c(c3)OCO4)c(-c3ccccn3)[nH]2)cc1 | – | 10 µM (active)
18 | CCOC(=O)C1=C(CSc2nc(-c3ccccc3)ccc2C#N)OC(N)=C(C#N)C1c1ccc(OC)cc1 (configuration not stated) | -22.9% [at 2.29 µM] | –
19 | O=[N+]([O-])c1ccc(Cl)c(/C=N/N2CCN(Cc3ccccc3)CC2)c1 | -22.6% | –
20 | C[C@H](O)[C@H](O)[C@@H]1CNc2nc(N)[nH]c(=O)c2N1 | -6.18% | –
21 | N#C/C(=C\c1cc(Cl)cc(Cl)c1O)C(=O)NC1CCCCC1 | – | 15.8 µM (active)
22 | c1ccc(Cc2nnc(Sc3ccccc3)c3ccccc23)cc1 | – | 12.6 µM (active)
23 | COc1cccc(Nc2ncc3nc(-c4cccs4)c(=O)n(CCC#N)c3n2)c1 | – | 6.31 µM (active)

Row | SMILES | activity, negative = inhibition | AC50
24 | CCc1c(O)nc2sc3ccccc3n2c1=O | -8.69% | –
25 | C/C(=N\NC(=O)CC1N=C(Cc2ccccc2)NNC1=O)c1ccc(Cl)cc1Cl (configuration not stated) | – | 1.26 µM (active)
26 | Cc1ccc(S(=O)(=O)N2CCC(C(=O)O)(c3ccccc3)CC2)cc1 | 12.2% [at 11.4 µM] | –
27 | Cc1cc(Oc2ccccc2)nc(NCc2ccccc2)n1 | 7.15% [at 11.4 µM] | –
28 | OC[C@@H]1O[C@@H](n2cnc3c(SCc4ccccc4)ncnc32)[C@@H](O)[C@H]1O | 7.88% [at 11.4 µM] | –
29 | COc1ccccc1NC(=O)COC(=O)c1ccc(S(=O)(=O)NCc2ccco2)cc1 | – | 28.2 µM (active)
30 | CN1CCN(c2ccnc(-c3cccc(NS(C)(=O)=O)c3)n2)CC1 | – | 25.1 µM (active)
31 | O=C(NCCCc1ccccc1)c1cccs1 | -26.4% | –
32 | CCCS(=O)(=O)N1CCCC(C(=O)NCCN(C)Cc2ccccc2)C1 (configuration not stated) | 12.8% [at 2.29 µM] | –
33 | COc1cc(C)nc(N2CCCC(C(=O)Nc3cc(Cl)ccc3OC)C2)n1 (configuration not stated) | – | 7.08 µM (active)
34 | COc1cccc(C(=O)Nc2cc(C(F)(F)F)ccc2Cl)c1 | – | 7.94 µM (active)
35 | CSc1ccccc1N1CCN(C(=O)Nc2ccc3c(c2)NC(=O)CO3)CC1 | 8.81% | –
36 | C=CCc1cccc(C2Nc3ccccc3C(=O)N2O)c1O (configuration not stated) | – | 20 µM (active)
37 | Cc1n[nH]c(=O)[nH]c1=O | -9.3% [at 25.6 µM] | –
38 | CCOC(=O)C(=CNc1ncccc1C)C(=O)OCC | – | 12.6 µM (active)
39 | CCCCCCCCC[n+]1cccc2c3ccccc3ccc21 | 6.4% | –
40 | CC(=O)c1ccc(-n2c(CCC(=O)O)ccc2-c2cccs2)cc1 | -24.9% | –
41 | Nc1nc(Cl)cc(N2CCOCC2)n1 | -4.16% | –
42 | COCCCN=CC1=C(O)CC(C)(C)CC1=O | 3.18% | –
43 | COc1ccccc1-c1nc(N(C)Cc2ccco2)c2ccccc2n1 | – | 7.94 µM (active)
44 | C=CC1=C(C)C2=Cc3c(C=C)c(C)c4[n]3[Sn+2][n]3c(c(C)c(CCC(=O)O)c3=CC3=NC(=C4)C(C)=C3CCC(=O)O)=CC1=N2 | -13.5% | –
45 | C/C(=N\NC(=O)c1ccc(Cl)cc1)c1cccc(NC(=O)C(C)C)c1 | – | 15.8 µM (active)
46 | Cc1nn2c([nH]c(=O)c3ccccc32)c1C=O | 3.01% | –

Row | SMILES | activity, negative = inhibition | AC50
47 | Cc1cccc(C)c1-n1c(SCC(=O)NCc2ccco2)nc2ccccc2c1=O | – | 3.98 µM (active)
48 | C=CCN(CC=C)C(=S)Nc1ccccc1 | -16.5% [at 2.29 µM] | –
49 | Cc1ccc(C(=O)c2cn(-c3ccc(F)c(Cl)c3)nn2)cc1 | -1.47% | –
50 | O=C(c1ccncc1)N1CCC2(CC1)CN(Cc1cc(C(F)(F)F)cc(C(F)(F)F)c1)C2 | – | 5.01 µM (active)
51 | C/C(=N/O)[C@@H]1C[C@H](CC(=O)O)C1(C)C | -25.4% [at 11.4 µM] | –
52 | Nc1ncc(-c2ccccc2)n1CC1CCCO1 (configuration not stated) | – | 7.08 µM (active)
53 | Cc1cc(C)nc(NC(=O)c2cccc([N+](=O)[O-])c2C)n1 | -28.1% | –
54 | CCOC(=O)Nc1ccc(C)cc1NC(=O)OCC | 4.11% [at 2.29 µM] | –
55 | O=c1c(-c2ccc(F)cc2)nc2cnc(N3CCNCC3)nc2n1Cc1cccs1 | – | 10 µM (active)
56 | Cc1cccc(OCC(=O)N2CCC(N3CCCCCC3)CC2)c1 | -29.2% | –
57 | O=C(N/N=C/c1ccc2cccc(OCc3ccccc3)c2n1)c1ccc(Br)cc1 | -19% [at 2.29 µM] | –
58 | O=C(CCN1CCOCC1)Nc1ccc(F)cc1F | -14.9% [at 11.4 µM] | –
59 | O=C(Cc1ccc(-n2c(=O)[nH]c3ccccc3c2=O)cc1)N1CCN(c2cccc(Cl)c2)CC1 | – | 3.16 µM (active)
60 | O=C1Nc2cc(C(=O)N3CCOCC3)ccc2SC1N1CCOCC1 (configuration not stated) | 17.3% | –
61 | COc1ccc(/C=N/NC(=O)CCCC(=O)NC2CCCCC2)cc1 | – | 12.6 µM (active)
62 | CC1(C)C(=O)N(CCN2CCC(C(=O)c3ccc(F)cc3)CC2)c2ccccc21 | – | 15.8 µM (active)
63 | O=C(CN(C(=O)CSc1nc2ccccc2o1)c1cccc(F)c1)NC1CCCCC1 | – | 12.6 µM (active)
64 | COc1cc(/C=C(\C#N)C(=O)NCC2CCCO2)c([N+](=O)[O-])cc1OC (configuration not stated) | 12.9% | –
65 | CCOC(=O)c1cc(-c2ccccc2)sc1NC(=O)c1ccc(OC)cc1 | -2.52% | –
66 | O=C(NC1CCCc2ccccc21)c1ccc(=O)[nH]c1 (configuration not stated) | 10.9% [at 2.29 µM] | –
67 | Cc1cc(C(=O)O)c(=O)[nH]c1C | -1.64% | –
68 | C=CCn1c(Cc2ccc(OC)cc2)nnc1SCC(=O)c1cccc([N+](=O)[O-])c1 | – | 1.41 µM (active)
69 | COC(=O)N1CCC2(CCN(Cc3ccccc3OC)CC2)CC1 | -11.5% | –

Row | SMILES | activity, negative = inhibition | AC50
70 | C[C@H](NC(=O)Cn1cncn1)c1ccccc1 | 9.64% | –
71 | COc1ccc(CNC(=O)C2CC(c3ccc(OC)cc3)=NO2)cc1 (configuration not stated) | 2.43% | –
72 | COc1cccc([C@H]2Oc3ccc(OC)cc3/C(=N\O[C@@H](C)c3cn([C@H](CO)Cc4ccccc4)nn3)[C@@H]2O)c1 | – | 3.16 µM (active) and 3.98 µM (active)
73 | Cc1nc2cnc(N3CCN(C)CC3)nc2n(-c2ccccc2)c1=O | -12.7% | –
74 | COc1cc(C)cc(OC)c1/C=C\C(=O)O | -4.32% [at 11.4 µM] | –
75 | Nc1ccc(N(S(=O)(=O)c2ccccc2)S(=O)(=O)c2ccccc2)c(Cl)c1 | – | 0.0316 µM (active)
76 | Cc1cccc(/C=N\Nc2cn[nH]c(=O)c2Cl)c1 | – | 15.8 µM (active)
77 | NCC(=O)Nc1ccc(Cl)cc1C(=O)c1ccc[nH]1 | -21.6% [at 11.4 µM] | –
78 | Cn1c(=O)c(-c2ccccc2)nc2cnc(N3CCNCC3)nc21 | -28% | –
79 | Clc1ccc(-c2cc3ccccc3[nH]2)cc1 | -20.2% | –
80 | O=C(Cc1ccc2c(c1)CCCC2)Nc1ccccc1Br | -11.4% | –
81 | Cc1cccc2c1Oc1ccccc1[C@@H]2NC(=O)c1ccc([N+](=O)[O-])cc1 | -14% [at 11.4 µM] | –
82 | CCCc1cc2c(n1Cc1ccc(OC)cc1)C(C)C1CN(C(=O)c3ccccc3)C(C)(C(=O)OC)C21 (configuration not stated) | – | 3.16 µM (active)
83 | N#CCCn1c(=O)cnc2cnc(Oc3ccccc3)nc21 | -17.2% | –
84 | O=C(O)[C@@H](c1ccccc1)[C@@H](C(=O)O)c1ccccc1 | -6.94% [at 11.4 µM] | –
85 | C#CCSc1nnc(-c2sc(-c3ccccc3)nc2C)n1C | – | 1 µM (active)
86 | CCOC(=O)/C(C#N)=C1/C=CN(C)C=N1 | 27.7% | –
87 | CC1=CC=CN2CC(O)CN=C12 (configuration not stated) | -1.24% | –
88 | Clc1ccc(/C=N/Nc2nnc(-c3ncc[nH]3)c3ccccc23)cc1 | – | 15.8 µM (active)
89 | C[C@@H](C(=O)Nc1ccc2ccccc2c1)[C@H]1C[C@]1(C)[C@H](NC(=O)c1cnccn1)c1ccccc1 | – | 0.631 µM (active)
90 | CCNC(=S)NNC(=O)c1cc(CC(C)C)nc2ccccc12 | -3.62% [at 2.29 µM] | –
91 | Cc1cccc(NCCNc2cccc(C)c2)c1 | – | 25.1 µM (active)
92 | O=C(CCc1ccccc1)NCc1cccnc1 | – | 5.01 µM (active)
